# Data: PubChem BioAssay (NCI)
# The panel holds about 83,000 compounds, 20% with a hit somewhere; the sample as a whole holds those more often.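 Note: values are percent growth. 100 is the growth of untreated cells, values between 100 and 0 indicate rising inhibition; between -100 and 0 indicates cell death.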 Unmarked numbers belong to inactive results. Active and inactive are the calls of the source. The calls were made as follows: active = growth percent below 10; inactive = the rest.
# Columns and labels:
# Test in all cases: NCI-60 one-dose screen, 48 h (100 = growth as untreated, 0 = no growth, -100 = all killed)
# BT-549 breast = conditions: 10 µM
# MDA-MB-435 melanoma = conditions: 10 µM
# SW-620 colon = conditions: 10 µM
# MCF7 breast = conditions: 10 µM unless noted
# HCT-116 colon = conditions: 10 µM
# KM12 colon = conditions: 10 µM
# HCC-2998 colon = conditions: 10 µM
Compound,growth (BT-549 breast),growth (MDA-MB-435 melanoma),growth (SW-620 colon),growth (MCF7 breast),growth (HCT-116 colon),growth (KM12 colon),growth (HCC-2998 colon)
O=C1N(C[P+](c2ccccc2)(c2ccccc2)c2ccccc2)CCCN1C[P+](c1ccccc1)(c1ccccc1)c1ccccc1,103%,105%,109%,98.7%,97%,111%,–
CCC(C#N)(CC)c1ccccc1,100%,104%,104%,95.4%,105%,106%,–
O=C(NCO)c1ccccc1,–,108%,103%,101%,105%,–,111%
Cc1cc2nc(CC(=O)c3cccc([N+](=O)[O-])c3)c(=O)[nH]c2cc1C,87%,93.9%,93.7%,–,54.8%,86.6%,89.9%
CCOC(=O)CSc1c([N+](=O)[O-])ncn1C,–,101%,103%,88.2%,103%,96.2%,107%
OCCN(CCO)C(=S)S,110%,108%,106%,98.2%,109%,107%,113%
Cc1ccc(C)n1-c1ccsc1C(=O)NNC(=O)C(Cl)Cl,112%,98.4%,102%,96.9%,105%,101%,105%
COc1ccc(C(C)C=O)cc1 (stereo unspecified),–,113%,–,95.9%,101%,107%,109%
CC1(O)OC(COc2ccc(Cl)cc2)COC1O (stereo unspecified),112%,106%,101%,–,103%,108%,109%
O=C(Cc1nc2ccc([N+](=O)[O-])cc2nc1CC(=O)c1ccccc1)c1ccccc1,37.3%,63.3%,62.6%,30.1%,34.8%,39.4%,89%
CO[C@H]1C[C@@H]2CC[C@@H](C)[C@@](O)(O2)C(=O)C(=O)N2CCCC[C@H]2C(=O)O[C@H]([C@H](C)C[C@@H]2CC[C@@H](O)[C@H](OC)C2)CC(=O)[C@H](C)C=C(C)[C@@H](O)[C@@H](OC)C(=O)[C@H](C)C[C@H](C)/C=C/C=C/C=C1C,15.6%,49%,58%,23.8%,31.1%,60.9%,146%
Nc1nc(N)c(N=Nc2ccc(C(=O)O)cc2)c(N)n1,97%,103%,90.8%,–,95.4%,115%,100%
CN1C(=O)CN2CCc3ccccc3C2c2cc(Cl)ccc21 (stereo unspecified),99.7%,105%,-33.6% (active),84.5%,82.5%,106%,98.1%
CCCCCCCCCCCCCC(=O)Oc1ccc[nH]c1=O,94.4%,113%,101%,95.8%,94.6%,92.7%,109%
COc1ccc(C2OC(N)=C(O)C2=O)cc1OC (stereo unspecified),102%,110%,103%,93.8%,99.7%,109%,107%
CCCCCCCCCCCCCCCCC1CC(=O)OC1=O (stereo unspecified),–,101%,105%,98.5%,–,108%,114%
O=[N+]([O-])c1ccc(-c2noc(-c3cccs3)n2)cc1,78.3%,94.2%,90.4%,–,47.5%,88.5%,99.9%
O=S(=O)(Cc1ccccc1)c1ccccc1,105%,107%,115%,99.5%,103%,110%,105%
O=C(Cc1nc2ccc([N+](=O)[O-])cc2nc1CC(=O)c1cccnc1)c1cccnc1,8.87% (active),89.8%,81.3%,47.4%,50.5%,63.1%,96.2%
O=[N+]([O-])c1ccccc1N=Nc1ccc(O)cc1O,101%,120%,116%,94.7%,100%,110%,–
CN(C)CCN(C)CC(C)(C)C(=O)/C=C/c1ccc(Cl)cc1,-34.5% (active),0.434% (active),-24.2% (active),–,-92.1% (active),-23.7% (active),-92.9% (active)
Cc1cccc(CO)c1,106%,108%,103%,96.6%,104%,97%,112%
CC1(C)S(=O)(=O)OCCOS1(=O)=O,100%,103%,101%,97.1%,94.6%,106%,–
Cc1cc(OCCO)cc(C)c1Cl,116%,–,107%,110%,101%,107%,102%
O=C(NC1CCCCC1)OCc1c(COC(=O)NC2CCCCC2)c(-c2ccc(Cl)c(Cl)c2)n2c1CCC2,53.7%,56.3%,32.6%,27.4%,15.5%,56.3%,30.5%
O=C1Cc2ccccc2C(=O)O1,101%,107%,105%,102%,98.2%,115%,112%
CN(C)CCC(=O)c1ccc(O)cc1,–,110%,107%,97.7%,106%,99.9%,104%
